Records with an inconclusive call do not appear. Where a call stands in place of a potency, no number is given. The source made the active and inactive calls. Unless noted, calls follow the shape of the dose curve; as a rule, active = well fitted curve in the direction sought with a large enough effect; inconclusive = small, poorly fitted or top-dose-only effect, or another doubt; inactive = no such curve, though single readings can be large; an effect the other way counts as inactive or inconclusive.
Tests used:
[1] = target: Cytochrome P450 1A2 (Homo sapiens) (UniProt P05177); assay: p450-cyp1a2 (AID 410; calls by dose curve; also: potency is read from the fitted curve at half-maximal effect)
Chain of Cytochrome P450 1A2 (Homo sapiens) (P05177 whole entry, looked up): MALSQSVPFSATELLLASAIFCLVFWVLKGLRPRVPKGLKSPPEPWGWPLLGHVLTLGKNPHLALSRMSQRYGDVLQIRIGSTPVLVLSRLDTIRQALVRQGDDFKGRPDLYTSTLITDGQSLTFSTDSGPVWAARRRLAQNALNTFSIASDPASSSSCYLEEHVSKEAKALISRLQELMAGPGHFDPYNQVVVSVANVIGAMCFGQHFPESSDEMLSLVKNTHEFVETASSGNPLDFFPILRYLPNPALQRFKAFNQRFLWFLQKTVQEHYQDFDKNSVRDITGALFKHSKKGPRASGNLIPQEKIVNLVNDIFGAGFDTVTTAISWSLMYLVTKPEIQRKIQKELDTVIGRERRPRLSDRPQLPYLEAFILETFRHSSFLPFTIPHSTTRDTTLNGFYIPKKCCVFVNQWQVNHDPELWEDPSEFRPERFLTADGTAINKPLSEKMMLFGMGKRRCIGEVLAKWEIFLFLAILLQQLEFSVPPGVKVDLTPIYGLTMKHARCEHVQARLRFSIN
How it was run: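 Luminescent demethylation readout: Luciferin-ME (100uM, equal to Km) turned over by 20nM CYP1A2 for 60 min at room temperature after NADPH regeneration addition, following 10 min compound preincubation. Normalization used 57 uM furafylline as full inhibition.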

[2] = target: Mitogen-activated protein kinase 10 (Mus musculus) (UniProt Q61831); assay: JNK3 AlphaScreen Assay (AID 530; active = well fitted curve in either direction with a large enough effect, not every such curve was filed as active;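 also: kinase came from lysate of stimulated human HepG2 cells; signal reports phosphorylation of biotinylated GST-cJun 1-79 at Ser73 with 10 µM ATP; series mostly up to about 57 µM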)
How it was run: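 qHTS titrations with 15 min compound pre-incubation before adding ATP (10 uM final). Read-out: AlphaScreen of Ser73-phosphorylated biotin-GST-cJun using HepG2 lysate JNK3 activated by IL-1β and TNFα.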

[3] = target: Cytochrome P450 3A4 (Homo sapiens) (UniProt P08684); assay: qHTS Assay for Inhibitors and Substrates of Cytochrome P450 3A4 (AID 884); also: potency is read from the fitted curve at half-maximal effect; nearly all actives have a fitted effect of over 50% in size
Chain of Cytochrome P450 3A4 (Homo sapiens) (P08684 whole entry, looked up): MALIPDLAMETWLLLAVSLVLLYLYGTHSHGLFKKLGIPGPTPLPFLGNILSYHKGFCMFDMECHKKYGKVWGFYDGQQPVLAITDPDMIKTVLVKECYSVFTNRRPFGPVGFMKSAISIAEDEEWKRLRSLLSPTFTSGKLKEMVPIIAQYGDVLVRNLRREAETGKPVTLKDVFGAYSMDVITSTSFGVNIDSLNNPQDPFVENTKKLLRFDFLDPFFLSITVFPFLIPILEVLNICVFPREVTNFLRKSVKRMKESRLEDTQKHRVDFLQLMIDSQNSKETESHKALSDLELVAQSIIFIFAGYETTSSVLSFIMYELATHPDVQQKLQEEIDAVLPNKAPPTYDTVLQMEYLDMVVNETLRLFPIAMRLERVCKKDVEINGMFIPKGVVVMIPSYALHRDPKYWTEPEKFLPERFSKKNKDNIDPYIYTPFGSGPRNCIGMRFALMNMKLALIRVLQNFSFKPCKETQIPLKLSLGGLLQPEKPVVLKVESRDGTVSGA
How it was run: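 Luminescent readout of luciferin produced by CYP3A4 (20 nM) dealkylation of Luciferin-PPXE, 25 uM (its KM). NADPH-driven reaction ran 60 min at RT after 10 min compound preincubation; data scaled to 57 uM ketoconazole as 100% inhibition.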

[4] = target: Cytochrome P450 3A4 (Homo sapiens) (UniProt P08684); assay: qHTS Assay for Activators of Cytochrome P450 3A4 (AID 885); also: nearly all actives have a fitted effect of over 65% in size
How it was run: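 Human CYP3A4 dealkylates Luciferin-PPXE to luciferin, which luciferase detection converts to light. Substrate was at its KM (25uM), buffer 200mM KPO4, reaction 60 min at RT.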

[5] = target: Cytochrome P450 2D6 (Homo sapiens) (UniProt P10635); assay: qHTS Assay for Inhibitors and Substrates of Cytochrome P450 2D6 (AID 891); also: nearly all actives have a fitted effect of over 60% in size; also: potency is read from the fitted curve at half-maximal effect
Chain of Cytochrome P450 2D6 (Homo sapiens) (P10635 whole entry, looked up): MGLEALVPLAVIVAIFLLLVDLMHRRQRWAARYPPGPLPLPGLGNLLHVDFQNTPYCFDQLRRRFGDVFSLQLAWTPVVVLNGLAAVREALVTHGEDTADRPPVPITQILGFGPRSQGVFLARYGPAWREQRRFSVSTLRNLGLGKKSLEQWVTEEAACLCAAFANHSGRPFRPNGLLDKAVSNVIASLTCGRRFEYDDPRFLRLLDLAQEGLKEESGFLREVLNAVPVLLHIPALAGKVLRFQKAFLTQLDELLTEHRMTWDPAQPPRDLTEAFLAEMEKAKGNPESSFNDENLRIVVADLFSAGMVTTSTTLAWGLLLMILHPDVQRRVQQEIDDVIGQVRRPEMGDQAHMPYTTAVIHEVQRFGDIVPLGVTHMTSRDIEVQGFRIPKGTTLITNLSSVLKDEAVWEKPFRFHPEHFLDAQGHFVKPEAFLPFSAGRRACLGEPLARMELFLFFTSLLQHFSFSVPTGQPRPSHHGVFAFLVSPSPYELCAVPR
How it was run: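 Luminescent read-out of luciferin formed by 5 nM human CYP2D6 demethylating 30 uM Luciferin-ME EGE (Km level) over 60 min at room temperature after NADPH regeneration addition. Data normalized to full inhibition by 1.43 uM quinidine.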

[6] = target: Cytochrome P450 2C19 (Homo sapiens) (UniProt P33261); assay: qHTS Assay for Inhibitors and Substrates of Cytochrome P450 2C19 (AID 899); also: nearly all actives have a fitted effect of over 60% in size; also: potency is read from the fitted curve at half-maximal effect
Chain of Cytochrome P450 2C19 (Homo sapiens) (P33261 whole entry, looked up): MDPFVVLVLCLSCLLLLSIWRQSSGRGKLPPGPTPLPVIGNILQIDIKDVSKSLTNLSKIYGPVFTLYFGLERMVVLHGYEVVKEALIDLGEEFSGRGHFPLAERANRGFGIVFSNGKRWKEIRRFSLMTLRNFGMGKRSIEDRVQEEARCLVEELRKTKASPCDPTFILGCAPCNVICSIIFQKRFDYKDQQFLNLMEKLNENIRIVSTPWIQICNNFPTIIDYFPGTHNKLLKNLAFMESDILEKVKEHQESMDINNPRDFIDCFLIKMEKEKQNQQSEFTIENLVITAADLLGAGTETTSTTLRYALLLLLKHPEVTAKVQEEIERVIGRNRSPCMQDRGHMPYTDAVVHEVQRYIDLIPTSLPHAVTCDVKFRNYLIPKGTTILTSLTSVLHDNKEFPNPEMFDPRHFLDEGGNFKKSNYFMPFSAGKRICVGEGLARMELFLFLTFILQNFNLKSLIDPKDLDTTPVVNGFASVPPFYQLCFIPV
How it was run: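 5nM enzyme + 10uM Luciferin-H EGE (=KM), 50mM KPO4; cpd pin-transferred, 10 min 37C; NADPH regen, 60 min 37C; stopped w/ luciferin detection reagent, 20 min; luminescence. Normalized to 57uM ketoconazole (AC100).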

[7] = target: Cytochrome P450 2C9 (Homo sapiens) (UniProt P11712); assay: qHTS Assay for Inhibitors and Substrates of Cytochrome P450 2C9 (AID 883); also: nearly all actives have a fitted effect of over 60% in size; also: potency is read from the fitted curve at half-maximal effect
Chain of Cytochrome P450 2C9 (Homo sapiens) (P11712 whole entry, looked up): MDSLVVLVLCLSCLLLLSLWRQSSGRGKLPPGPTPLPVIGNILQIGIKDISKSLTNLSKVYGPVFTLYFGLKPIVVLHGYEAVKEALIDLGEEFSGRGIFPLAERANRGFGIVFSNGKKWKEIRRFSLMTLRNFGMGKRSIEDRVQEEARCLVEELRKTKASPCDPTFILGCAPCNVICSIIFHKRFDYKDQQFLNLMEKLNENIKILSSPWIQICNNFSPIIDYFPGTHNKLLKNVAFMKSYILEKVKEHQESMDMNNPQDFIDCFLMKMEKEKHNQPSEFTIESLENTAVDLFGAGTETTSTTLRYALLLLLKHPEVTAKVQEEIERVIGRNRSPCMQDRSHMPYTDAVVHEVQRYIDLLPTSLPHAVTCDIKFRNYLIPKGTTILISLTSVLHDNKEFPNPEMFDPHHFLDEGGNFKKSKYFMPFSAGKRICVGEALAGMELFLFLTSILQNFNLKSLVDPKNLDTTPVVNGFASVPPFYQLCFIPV
How it was run: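 Inhibition of CYP2C9 is scored as loss of luminescence, with 57uM sulphaphenazole defining 100% inhibition. Substrate Luciferin-H is used at 100uM, equal to its KM; enzyme at 10nM in 25mM KPO4, 60 min at 37C with NADPH regeneration.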

[8] = target: 3',5'-cyclic-AMP phosphodiesterase 4B (Homo sapiens) (UniProt Q07343); assay: qHTS Assay for Inhibitors of PDE-IV (AID 607; active = well fitted activation curve with a large enough effect in the main read-out, with a control signal flat, not every such curve was filed as active)
Chain of 3',5'-cyclic-AMP phosphodiesterase 4B (Homo sapiens) (Q07343 whole entry, looked up): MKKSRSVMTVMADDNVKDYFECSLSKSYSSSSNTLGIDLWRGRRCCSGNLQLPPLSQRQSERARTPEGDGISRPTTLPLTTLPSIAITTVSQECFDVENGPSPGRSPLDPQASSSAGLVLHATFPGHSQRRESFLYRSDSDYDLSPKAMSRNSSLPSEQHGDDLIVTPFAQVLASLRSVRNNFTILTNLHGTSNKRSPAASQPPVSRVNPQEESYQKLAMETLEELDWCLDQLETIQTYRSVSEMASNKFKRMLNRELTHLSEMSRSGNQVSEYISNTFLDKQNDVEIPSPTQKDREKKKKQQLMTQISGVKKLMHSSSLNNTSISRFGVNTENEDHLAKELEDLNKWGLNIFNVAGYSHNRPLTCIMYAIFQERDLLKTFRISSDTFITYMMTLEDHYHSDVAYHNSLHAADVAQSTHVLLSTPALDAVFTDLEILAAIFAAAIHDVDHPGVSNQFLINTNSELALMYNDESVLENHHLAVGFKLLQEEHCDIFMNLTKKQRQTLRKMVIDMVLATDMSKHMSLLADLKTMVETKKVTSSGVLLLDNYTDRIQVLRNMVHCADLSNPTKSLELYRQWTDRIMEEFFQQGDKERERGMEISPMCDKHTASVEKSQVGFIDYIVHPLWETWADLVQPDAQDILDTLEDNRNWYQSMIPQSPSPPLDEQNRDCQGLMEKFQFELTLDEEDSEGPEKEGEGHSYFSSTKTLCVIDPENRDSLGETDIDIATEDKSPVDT
How it was run: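 HEK293 ACTOne cells with CNG channel (1000/well), endogenous PDE4; membrane potential dye, compounds up to 22.9 uM final. Fluorescence Ex 535/Em 590; RO 20-1724 (100 uM final) as reference.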

COc1ccc2nc3c(c([Si](C)(C)C(C)(C)C)c2c1)Cn1c-3cccc1=O
Potency [1]: 0.794 µM (active) | Potency [2]: inactive | Potency [3]: 1.58 µM (active) | Potency [4]: inactive | Potency [5]: 2 µM (active) | Potency [6]: 2 µM (active)

CCCC[C@@H]1C[C@H]1C(NC(=O)Cc1ccccc1)c1ccc(-c2ccccc2)cc1 (some centres not stated)
Potency [1]: inactive | Potency [2]: inactive | Potency [4]: inactive

C#CCOC(=O)NC(/C=C/CCCC)c1ccccc1 (configuration not stated)
Potency [1]: 15.8 µM (active) | Potency [2]: inactive | Potency [4]: inactive

CCC[C@@H]1C[C@@]1(CCC)C(NC(=O)c1ccccc1)c1cccc(Cl)c1 (some centres not stated)
Potency [1]: inactive | Potency [2]: inactive | Potency [4]: inactive | Potency [5]: 3.16 µM (active)

CCC/C=C(\CCC)C(NC(=O)c1ccccc1)c1ccccc1 (configuration not stated)
Potency [1]: 10 µM (active) | Potency [2]: inactive | Potency [4]: inactive

COC(=O)[C@@]1(Cc2ccc(F)cc2)[C@H]2c3cc(C(=O)N4CCCC4)n(Cc4ccc(C)c(F)c4F)c3C[C@H]2CN1C(=O)c1ccccc1
Potency [1]: inactive | Potency [2]: inactive | Potency [3]: 2.51 µM (active) | Potency [4]: inactive

CCCC[C@H]1C[C@@H]1[C@@H]1N(P(=O)(c2ccccc2)c2ccccc2)[C@](CO)(c2ccccc2)CC12CC2
Potency [1]: inactive | Potency [2]: inactive | Potency [4]: inactive | Potency [5]: 2.51 µM (active)

COC(=O)[C@@]1(Cc2ccc(F)cc2)[C@H]2c3cc(C(=O)N(C)C)n(Cc4ccc(C)o4)c3C[C@H]2CN1C(=O)c1ccccc1
Potency [1]: inactive | Potency [2]: inactive | Potency [3]: 2.51 µM (active) | Potency [4]: inactive

c1ccc(-c2c3ccccc3nc3[nH]c4ccccc4c23)cc1
Potency [1]: 0.501 µM (active) | Potency [2]: inactive | Potency [4]: inactive

CCCC[C@@H]1C[C@H]1C(NC(=O)Cc1ccccc1)c1ccc(Cl)cc1 (some centres not stated)
Potency [1]: 2.51 µM (active) | Potency [2]: inactive | Potency [3]: 2.51 µM (active) | Potency [4]: inactive | Potency [6]: 0.0501 µM (active)

CC[C@H]1C2=C3C(CC[C@H]4C(OCc5ccc(F)cc5C(F)(F)F)OC[C@](C)([C@@H]34)N(C(=O)OC(C)(C)C)C2)C(COC(C)=O)C1COC(C)=O (some centres not stated)
Potency [1]: inactive | Potency [2]: inactive | Potency [4]: inactive

CCCC[C@@H]1C[C@H]1C(NC(=O)c1ccccc1)c1ccc(-c2ccccc2)cc1 (some centres not stated)
Potency [1]: 0.501 µM (active) | Potency [2]: inactive | Potency [4]: inactive

CCc1cccc2nc3c(c([Si](C)(C)C)c12)Cn1c-3cccc1=O
Potency [1]: 2.51 µM (active) | Potency [2]: inactive | Potency [4]: inactive

CCC[C@@H]1C[C@@]1(CCC)C(NC(=O)c1cccs1)c1ccc(Cl)cc1 (some centres not stated)
Potency [1]: 10 µM (active) | Potency [2]: inactive | Potency [3]: 6.31 µM (active) | Potency [4]: inactive

CCC/C=C(\CCC)C(NP(=O)(c1ccccc1)c1ccccc1)c1ccc(-c2ccccc2)cc1 (configuration not stated)
Potency [1]: 2.51 µM (active) | Potency [2]: inactive | Potency [3]: 3.98 µM (active) | Potency [4]: inactive | Potency [6]: 7.94 µM (active)

CCC/C=C(\CCC)C(NS(=O)(=O)CC12CCC(CC1=O)C2(C)C)c1ccc(C(=O)OC)cc1 (configuration not stated)
Potency [1]: inactive | Potency [2]: inactive | Potency [3]: 3.98 µM (active) | Potency [4]: inactive | Potency [5]: 5.01 µM (active)

CCCc1cc2c(n1Cc1ccc(OC)cc1)C(C)C1CN(C(=O)c3ccccc3)C(C)(C(=O)OC)C21 (configuration not stated)
Potency [1]: 15.8 µM (active) | Potency [2]: inactive | Potency [3]: 3.16 µM (active) | Potency [4]: inactive

CC(C)c1cccc2nc3c(c([Si](C)(C)C(C)(C)C)c12)Cn1c-3cccc1=O
Potency [1]: 25.1 µM (active) | Potency [2]: inactive | Potency [4]: inactive

COc1cc2nc3c(c([Si](C)(C)C(C)(C)C)c2cc1OC)Cn1c-3cccc1=O
Potency [1]: 5.01 µM (active) | Potency [2]: inactive | Potency [3]: 3.98 µM (active) | Potency [4]: inactive

COC(=O)[C@@]1(Cc2ccccc2)[C@H]2c3cc(C(=O)N4CCCC4)n(C)c3C[C@H]2CN1C(=O)c1ccccc1
Potency [1]: 25.1 µM (active) | Potency [2]: inactive | Potency [3]: 3.98 µM (active) | Potency [4]: inactive | Potency [6]: 3.98 µM (active)

COC(=O)[C@@]1(Cc2ccc(OC)cc2)[C@@H]2C(=CC(=O)[C@H]2CC(=O)C(=O)N(C)C)CN1C(=O)c1ccccc1
Potency [1]: inactive | Potency [2]: inactive | Potency [4]: inactive

CC(C)C[C@@H](CC(=O)N[C@@H](CCC(=O)O)CC(=O)O)NC(=O)[C@@H]1CNCC[C@H]1NC(=O)C[C@@H](NC(=O)C[C@H](Cc1c[nH]c2ccccc12)NC(=O)[C@@H]1CNCC[C@H]1N)C(C)C
Potency [1]: inactive | Potency [7]: inactive | Potency [5]: inactive | Potency [6]: inactive

CCC/C=C(\CCC)C(NC(=O)c1ccc(C(F)(F)F)cc1)c1ccccc1 (configuration not stated)
Potency [1]: 25.1 µM (active) | Potency [8]: inactive | Potency [4]: inactive | Potency [5]: 7.94 µM (active)

CCC/C=C(\CCC)C(NC(=O)Cc1ccccc1)c1ccc(C(=O)OC)cc1 (configuration not stated)
Potency [1]: 15.8 µM (active) | Potency [3]: 3.98 µM (active) | Potency [4]: inactive | Potency [6]: 2.51 µM (active)

NCCC[C@@H](CC(=O)N[C@@H]1CCCC[C@H]1C(=O)N[C@H](CC(=O)N[C@@H](CCC(=O)O)CC(=O)O)Cc1c[nH]c2ccccc12)NC(=O)C[C@H](Cc1c[nH]c2ccccc12)NC(=O)[C@@H]1CCCC[C@H]1N
Potency [1]: inactive | Potency [8]: inactive | Potency [7]: inactive | Potency [6]: inactive

CCC/C=C(\CCC)C(NS(=O)(=O)c1ccc(Cl)cc1)c1ccccc1 (configuration not stated)
Potency [1]: 12.6 µM (active) | Potency [7]: 2.51 µM (active) | Potency [3]: 7.94 µM (active) | Potency [4]: inactive | Potency [6]: 0.398 µM (active)
